Experimental data taken from PubChem BioAssay (NCATS).
Values joined by “and” are separate entries in the source; they are usually repeats but may differ in a detail not shown here. Equal values may be shown once. Inconclusive results are not listed. Active and inactive are the calls of the source. Unless noted, calls follow the shape of the dose curve; as a rule, active = well fitted curve in the direction sought with a large enough effect; inconclusive = small, poorly fitted or top-dose-only effect, or another doubt; inactive = no such curve, though single readings can be large; an effect the other way counts as inactive or inconclusive.

Key:
[1] = AP1 Signaling Pathway (AID 357; active = well fitted curve in either direction with a large enough effect, not every such curve was filed as active;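 also: ME-180 reporter cells stimulated with EGF at its EC50 level; % is scaled to controls: 0 for no effect and ±100 for the full control effect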); details: ME-180 AP-1-bla reporter, EGF-induced, beta-lactamase ratio, 5 h
In short: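 Titration-series screen for positive or negative modulators of EC50 EGF-induced signaling in ME-180 cells carrying an AP-1-driven beta-lactamase reporter. After 5 hours at 37 degrees Celsius, CCF4 460nm/530nm emission ratio gave %Activity; AC50 values derived.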

[2] = molecular target: Cytochrome P450 1A2 (Homo sapiens) (UniProt P05177); test: p450-cyp1a2 (AID 410; calls by dose curve; also: potency is read from the fitted curve at half-maximal effect;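 as to activity change, negative = inhibition: -100% = full effect of reference inhibitor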)
In short: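 20nM CYP1A2 with 100uM Luciferin-ME (at Km) in 100mM KPO4; compound preincubated 10 min, NADPH regeneration added, 60 min at room temperature. Luciferin quantified by luminescence after detection reagent; normalized to 57 uM furafylline.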

[3] = NFAT Signaling Pathway (AID 444; active = well fitted curve in either direction with a large enough effect, not every such curve was filed as active;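 also: carbachol stimulus at about its EC50 of 1 µM final; % is scaled to controls: 0 for no effect and ±100 for the full control effect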); details: Jurkat NFAT-bla M1, carbachol, beta-lactamase ratio, 5 h
In short: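 Jurkat cells with NFAT-driven β-lactamase reporter and co-expressed M1 receptor, stimulated with carbachol (final 1 uM, ~EC50), compound titration, 5 h at 37 °C. CCF4 loaded 1 h at RT; 460/530 nm ratio gave %activity and AC50.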

[4] = Stat Signaling Pathway (AID 446; active = well fitted curve in either direction with a large enough effect, not every such curve was filed as active;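 also: ME-180 cervical cancer cells given 40 pM IL-6 alongside compound; SIE-controlled beta-lactamase reporter measured as 460/530 nm FRET emission ratio; % is scaled to controls: 0 for no effect and ±100 for the full control effect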); details: ME-180 SIE beta-lactamase reporter, IL-6 stimulated, 5 h
In short: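 IL-6/STAT signaling read in ME-180 cells via an SIE beta-lactamase reporter. Stimulus was 40 pM IL-6 (its AC50) for 5 hrs, so both activation and inhibition register.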

[5] = molecular target: Mitogen-activated protein kinase 10 (Mus musculus) (UniProt Q61831); test: JNK3 AlphaScreen Assay (AID 530; active = well fitted curve in either direction with a large enough effect, not every such curve was filed as active;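 also: kinase came from lysate of stimulated human HepG2 cells; signal reports phosphorylation of biotinylated GST-cJun 1-79 at Ser73 with 10 µM ATP; % is scaled to controls: 0 for no effect and ±100 for the full control effect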)
In short: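 Pre-activated (IL-1β/TNFα) JNK3 in HepG2 lysates phosphorylates biotin-GST-cJun(1-79), 10 uM ATP; anti-phospho-cJun(Ser73) AlphaScreen read at room temperature, pH 7.6 Tris buffer. Compounds pre-incubated 15 min as titrations.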

[6] = molecular target: 3',5'-cyclic-AMP phosphodiesterase 4B (Homo sapiens) (UniProt Q07343); test: qHTS Assay for Inhibitors of PDE-IV (AID 607; active = well fitted activation curve with a large enough effect in the main read-out, with a control signal flat, not every such curve was filed as active; also: % of control where 0% means no effect)
In short: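 Live HEK293 cells with a modified cyclic nucleotide-gated (CNG) channel report intracellular cAMP via membrane-potential dye fluorescence (ex 535/em 590 nm). Endogenous PDE-IV was targeted. Compounds were tested at up to 22.9 uM final; RO 20-1724 100 uM served as control.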

[7] = molecular target: Guanine nucleotide-binding protein G(i) subunit alpha-1 (Homo sapiens) (UniProt P63096); test: qHTS Assay for Inhibitors of RGS12 GoLoco Motif Activity (Green Fluorophore) (AID 879);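 also: 0% = labeled peptide with Gαi1 and full inhibition = labeled peptide alone without protein; negative values mean loss of peptide binding seen as reduced polarization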
In short: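 Fluorescence polarization assay: 50 nM Gαi1 with 10 nM FITC-labeled RGS12 GoLoco peptide in 10 mM Tris pH 7.5, 150 mM NaCl, 0.1 mM GDP, 0.05% NP40, 10 min at room temperature with compound.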

[8] = molecular target: Cytochrome P450 2C9 (Homo sapiens) (UniProt P11712); test: qHTS Assay for Inhibitors and Substrates of Cytochrome P450 2C9 (AID 883); also: % is scaled to controls: 0 for no effect and ±100 for the full control effect; nearly all actives have a fitted effect of over 60% in size
In short: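 10nM CYP2C9 + 100uM Luciferin-H (=KM), 25mM KPO4; cpd 10 min 37C; NADPH regen, 60 min 37C; stop/detect with P450 Glo-Buffer 20 min; luminescence. Norm. to 57uM sulphaphenazole as full inhibition.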

[9] = molecular target: Cytochrome P450 2D6 (Homo sapiens) (UniProt P10635); test: qHTS Assay for Inhibitors and Substrates of Cytochrome P450 2D6 (AID 891); also: potency is read from the fitted curve at half-maximal effect; nearly all actives have a fitted effect of over 60% in size
In short: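 Human CYP2D6 (5 nM) with 30 uM Luciferin-ME EGE (at Km) in 100 mM KPO4, compound preincubated 10 min, then NADPH regeneration system for 60 min at room temperature. Luciferin read by luminescence; normalized to 1.43 uM quinidine.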

[10] = qHTS Assay for Identification of Small Molecule Antagonists for NFkB Signaling Pathway (AID 895; active = well fitted inhibition curve with a large enough effect in the signal ratio, with a control signal flat, not every such curve was filed as active; the % refers to the signal ratio; also: % is scaled to controls: 0 for no effect and ±100 for the full control effect)
In short: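 ME-180 NFkB-bla cells (beta-lactamase under NFkB response element), plated overnight, treated with compound then 10 pM TNF alpha (about EC50) for 5 hrs at 37 C. LiveBLAzer FRET read at 460/530 nm emission, 405 nm excitation.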

[11] = molecular target: Cytochrome P450 2C19 (Homo sapiens) (UniProt P33261); test: qHTS Assay for Inhibitors and Substrates of Cytochrome P450 2C19 (AID 899); also: % is scaled to controls: 0 for no effect and ±100 for the full control effect; nearly all actives have a fitted effect of over 60% in size
In short: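 Luminescent read-out of luciferin formed from Luciferin-H EGE (10uM, equal to KM). Enzyme 5nM in 50mM KPO4; compound added, 10 min at 37C, then NADPH regenerating system for 60 min at 37C. Full inhibition defined by 57uM ketoconazole.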

[12] = qHTS Assay for Identification of Small Molecule Agonists for Thrombopoietin (TPO) Signaling Pathway (AID 917); also: % is scaled to controls: 0 for no effect and ±100 for the full control effect
In short: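 IL-3-dependent murine pro-B Ba/F3 cells, stably transfected with human TPO receptor and GpIIb-promoter luciferase, are incubated 24 hrs at 37 C with test compound and 26 pM TPO; luciferase signal is read after 10 min at room temperature.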

[13] = molecular target: Pyruvate kinase (Leishmania mexicana) (UniProt Q27686); test: qHTS Validation Assay for Inhibitors of Leishmania Mexicana Pyruvate Kinase (AID 945);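 also: 0% = DMSO only neutral control wells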
In short: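 Mutant LmPYK (E451W), 0.2 nM, plus 0.5 mM PEP and 0.1 mM ADP in 50 mM imidazole pH 7.2 containing 0.01% Tween 20 and 0.05% BSA. Incubated 1 h at room temperature; luminescence via PKLight, normalized to DMSO.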

[14] = molecular target: Pyruvate kinase PKM (Homo sapiens) (UniProt P14618); test: qHTS Assay for Activators of Human Muscle Pyruvate Kinase (AID 954; active = well fitted curve in the direction sought with a large enough effect, not every such curve was filed as active;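 also: 0% = uninhibited enzyme and -100% = no enzyme or full thiadiazolimine inhibition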)
In short: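 Enzyme was run at intermediate activity so both inhibitors and activators could be detected. ATP formed from ADP and PEP by 0.1 nM human PKM2 during a 1 h room-temperature incubation was quantified by coupled luciferase luminescence.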

[15] = molecular target: Alpha-galactosidase A (Homo sapiens) (UniProt P06280); test: Counterscreen for Glucocerebrosidase Inhibitors: qHTS Assay for Human alpha-Galactosidase at pH 4.5 (AID 992); also: 0% is about no effect
In short: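 Read-out is 4-methylumbelliferone fluorescence (365 nm excitation, 440 nm emission) after a pH 10 NaOH/glycine stop. Reactions held 2 nM enzyme and 80 uM substrate at pH 4.5 for 20 min at room temperature.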

[16] = molecular target: alpha-glucosidase (Oryza sativa, rice) (UniProt Q653V4); test: Counterscreen for Glucocerebrosidase Inhibitors: qHTS Assay for Rice alpha-Glucosidase at pH 5.0 (AID 997);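 also: 0% = full activity with enzyme and -100% = basal without enzyme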
In short: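 Rice alpha-glucosidase (4 nM final) with 400 uM 4-methylumbelliferyl-alpha-D-glucopyranoside in citrate buffer pH 5.0, 20 min at room temperature, stopped at pH 10; fluorescence 365/440 nm, compounds 0.7 nM–77 uM, AC50 from Hill fits.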

[17] = molecular target: DNA dC->dU-editing enzyme APOBEC-3G (Homo sapiens) (UniProt Q9HC16); test: qHTS for inhibitors of Vif-A3G interactions: Validation (AID 588379); also: 0% is about no effect
In short: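 HeLa cells stably expressing Vif and A3G-eYFP, 700 cells/well, incubated overnight at 37 deg C, then exposed to compound overnight at 37 deg C. Inhibition of Vif-mediated degradation read as increased yellow fluorescence (Ex 488/Em 500-530) by laser-scanning cytometry.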

[18] = test system: Zika virus NS2B-NS3 protease; test: Primary screen GU AMC qHTS for Zika virus inhibitors (AID 1347154);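 also: 0% = no-inhibitor control and -100% = no-enzyme control; nearly all actives have a fitted effect of over 70% in size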
In short: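 Unlinked Zika NS2B hydrophilic domain–NS3 protease complex at 25 nM in 10 mM Tris-HCl pH 8.0, 0.01% Tween 20, with an AMC peptide substrate. Fluorescence change (340/450 nm) over 15 min at room temperature, normalized to controls, fitted to 4-parameter Hill.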

[19] = molecular target: Glucocorticoid receptor (Homo sapiens) (UniProt P04150); test: GR-EFC Redistribution (AID 451; calls by dose curve; also: potency is read from the fitted curve at half-maximal effect); details: CHO-K1 GR-EFC translocation, beta-gal luminescence, 2 h
In short: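 CHO-K1 cells expressing nuclear EA and GR-ED fragments of b-gal; compounds titrated up to 46 uM final, 2 h at 37 C. GR nuclear translocation read as complemented b-gal luminescence after 1 h RT detection.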

[20] = molecular target: Ubiquitin carboxyl-terminal hydrolase 1 (Homo sapiens) (UniProt O94782); test: Inhibitors of USP1/UAF1: Pilot qHTS (AID 504865);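 also: rhodamine fluorescence freed from ubiquitin-rhodamine substrate followed over time; top concentration of the series differs between compounds; % is scaled to controls: 0 for no effect and ±100 for the full control effect; nearly all actives have a fitted effect of over 35% in size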
In short: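 Enzyme-free wells gave the negative control, while test wells held 1nM USP1/UAF1 preincubated with compound for 15 min at room temperature. Ub-Rho at 150nM final started the reaction, and fluorescence at 480/540 nm was recorded kinetically.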

[21] = molecular target: Rap guanine nucleotide exchange factor 3 (Homo sapiens) (UniProt O95398); test: Confirmatory qHTS for antagonist of cAMP-regulated guanine nucleotide exchange factor 3 (EPAC1) (AID 1645880);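 also: plate controls were DMSO only for no effect and full effect of the ATA control for full effect; nearly all actives have a fitted effect of over 55% in size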
In short: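 Nucleotide exchange uses 100 nM EPAC1, 250 nM RAP1B-BODIPY-GDP and 50 uM GDP, with compounds in a concentration-titration series. After 5 min at room temperature, fluorescence (480 nm ex/540 nm em) is read every 5 min for 30 min. Data are normalized to control ATA and DMSO.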

[22] = molecular target: Rap guanine nucleotide exchange factor 3 (Homo sapiens) (UniProt O95398); test: Confirmatory qHTS for agonist of cAMP-regulated guanine nucleotide exchange factor 3 (EPAC1) (AID 1645881);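 also: EPAC1 catalysed release of BODIPY-GDP from Rap1B seen as fluorescence loss; 100% = effect of cAMP agonist control; nearly all actives have a fitted effect of over 75% in size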
[23] = molecular target: Rap guanine nucleotide exchange factor 4 (Homo sapiens) (UniProt Q8WZA2); test: Confirmatory qHTS for agonist of cAMP-regulated guanine nucleotide exchange factor 4 (EPAC2) (AID 1645884);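 also: nucleotide exchange releases bodipy-GDP from Rap1 and this lowers its fluorescence; % is scaled to controls: 0 for no effect and ±100 for the full control effect; nearly all actives have a fitted effect of over 65% in size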
[24] = molecular target: Rap guanine nucleotide exchange factor 4 (Homo sapiens) (UniProt Q8WZA2); test: Confirmatory qHTS for antagonist of cAMP-regulated guanine nucleotide exchange factor 4 (EPAC2) (AID 1645885); also: % is scaled to controls: 0 for no effect and ±100 for the full control effect; nearly all actives have a fitted effect of over 25% in size
[25] = molecular target: Glucocorticoid receptor (Homo sapiens) (UniProt P04150); test: GR-GFP Redistribution (AID 450;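 active = compounds whose dose series gives a full or clear partial fitted curve of increased nuclear translocation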; also: potency is read from the fitted curve at half-maximal effect); details: U2OS GR-GFP nuclear translocation, laser cytometry, 2 h
[26] = molecular target: Cytochrome P450 3A4 (Homo sapiens) (UniProt P08684); test: qHTS Assay for Inhibitors and Substrates of Cytochrome P450 3A4 (AID 884); also: potency is read from the fitted curve at half-maximal effect; nearly all actives have a fitted effect of over 50% in size
In short: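 20 nM human CYP3A4 with 25 uM Luciferin-PPXE (at KM) in 200 mM KPO4, preincubated 10 min with compound; NADPH regeneration started a 60 min RT reaction. Luciferin detected by luminescence, normalized to 57 uM ketoconazole as full inhibition.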

[27] = molecular target: Cytochrome P450 3A4 (Homo sapiens) (UniProt P08684); test: qHTS Assay for Activators of Cytochrome P450 3A4 (AID 885); also: nearly all actives have a fitted effect of over 65% in size
In short: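 Quantitative HTS format: compounds preincubated with 20nM human CYP3A4 and Luciferin-PPXE substrate at KM, reaction started by NADPH regeneration, stopped after 60 min, luciferase luminescence read 20 min later.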

Cytochrome P450 2D6 (Homo sapiens), sequence (P10635 whole entry, looked up): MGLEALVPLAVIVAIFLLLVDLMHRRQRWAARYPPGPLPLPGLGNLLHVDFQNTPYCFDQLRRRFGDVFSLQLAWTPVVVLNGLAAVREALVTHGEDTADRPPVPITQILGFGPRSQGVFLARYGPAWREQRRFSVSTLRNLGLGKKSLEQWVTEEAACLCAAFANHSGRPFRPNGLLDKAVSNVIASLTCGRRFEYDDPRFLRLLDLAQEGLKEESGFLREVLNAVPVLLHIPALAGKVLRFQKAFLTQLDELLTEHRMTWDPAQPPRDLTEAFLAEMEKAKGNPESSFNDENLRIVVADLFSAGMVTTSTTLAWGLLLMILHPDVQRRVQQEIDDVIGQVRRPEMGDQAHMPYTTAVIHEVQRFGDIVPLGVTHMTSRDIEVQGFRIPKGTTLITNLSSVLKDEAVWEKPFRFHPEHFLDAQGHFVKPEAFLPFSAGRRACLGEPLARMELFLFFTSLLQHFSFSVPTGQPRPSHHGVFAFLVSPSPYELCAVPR
3',5'-cyclic-AMP phosphodiesterase 4B (Homo sapiens), sequence (Q07343 whole entry, looked up): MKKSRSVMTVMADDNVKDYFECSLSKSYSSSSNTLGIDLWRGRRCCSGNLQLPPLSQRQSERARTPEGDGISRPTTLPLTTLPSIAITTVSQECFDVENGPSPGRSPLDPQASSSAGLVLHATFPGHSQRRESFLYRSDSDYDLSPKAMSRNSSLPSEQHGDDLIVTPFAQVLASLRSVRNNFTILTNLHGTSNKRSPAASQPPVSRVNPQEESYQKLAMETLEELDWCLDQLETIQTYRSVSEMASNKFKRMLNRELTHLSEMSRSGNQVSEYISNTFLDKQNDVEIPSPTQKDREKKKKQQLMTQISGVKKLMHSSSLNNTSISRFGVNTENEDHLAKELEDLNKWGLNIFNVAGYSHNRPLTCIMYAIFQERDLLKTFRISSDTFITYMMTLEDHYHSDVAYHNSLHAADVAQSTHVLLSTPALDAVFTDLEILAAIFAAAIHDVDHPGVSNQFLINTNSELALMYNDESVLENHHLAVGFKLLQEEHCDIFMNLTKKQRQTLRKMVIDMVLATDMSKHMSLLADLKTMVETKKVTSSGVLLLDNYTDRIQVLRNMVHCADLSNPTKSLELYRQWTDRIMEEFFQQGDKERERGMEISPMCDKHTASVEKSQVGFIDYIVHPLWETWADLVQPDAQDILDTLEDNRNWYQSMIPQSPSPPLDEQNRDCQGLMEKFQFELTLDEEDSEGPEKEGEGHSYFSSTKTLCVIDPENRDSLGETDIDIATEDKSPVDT
Glucocorticoid receptor (Homo sapiens), sequence (P04150 whole entry, looked up, the tested form may be a part): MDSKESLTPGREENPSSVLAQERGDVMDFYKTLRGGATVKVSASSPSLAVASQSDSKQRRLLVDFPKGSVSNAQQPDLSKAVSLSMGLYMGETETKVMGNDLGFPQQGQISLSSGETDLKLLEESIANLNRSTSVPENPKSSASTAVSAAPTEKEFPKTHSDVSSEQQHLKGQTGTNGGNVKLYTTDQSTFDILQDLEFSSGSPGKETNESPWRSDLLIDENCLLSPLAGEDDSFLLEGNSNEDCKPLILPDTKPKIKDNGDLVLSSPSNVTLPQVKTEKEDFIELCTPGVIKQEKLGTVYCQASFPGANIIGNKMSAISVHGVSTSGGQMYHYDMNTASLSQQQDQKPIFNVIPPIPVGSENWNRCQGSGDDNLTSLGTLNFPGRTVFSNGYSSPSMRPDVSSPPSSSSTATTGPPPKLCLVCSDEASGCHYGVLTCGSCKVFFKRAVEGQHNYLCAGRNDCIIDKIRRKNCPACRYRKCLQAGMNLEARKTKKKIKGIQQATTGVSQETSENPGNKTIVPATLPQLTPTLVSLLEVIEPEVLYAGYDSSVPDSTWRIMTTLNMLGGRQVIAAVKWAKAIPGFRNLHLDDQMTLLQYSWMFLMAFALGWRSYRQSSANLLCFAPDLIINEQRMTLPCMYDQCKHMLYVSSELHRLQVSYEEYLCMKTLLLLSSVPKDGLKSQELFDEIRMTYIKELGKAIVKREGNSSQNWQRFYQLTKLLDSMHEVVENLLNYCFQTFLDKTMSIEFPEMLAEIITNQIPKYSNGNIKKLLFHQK
DNA dC->dU-editing enzyme APOBEC-3G (Homo sapiens), sequence (Q9HC16 whole entry, looked up): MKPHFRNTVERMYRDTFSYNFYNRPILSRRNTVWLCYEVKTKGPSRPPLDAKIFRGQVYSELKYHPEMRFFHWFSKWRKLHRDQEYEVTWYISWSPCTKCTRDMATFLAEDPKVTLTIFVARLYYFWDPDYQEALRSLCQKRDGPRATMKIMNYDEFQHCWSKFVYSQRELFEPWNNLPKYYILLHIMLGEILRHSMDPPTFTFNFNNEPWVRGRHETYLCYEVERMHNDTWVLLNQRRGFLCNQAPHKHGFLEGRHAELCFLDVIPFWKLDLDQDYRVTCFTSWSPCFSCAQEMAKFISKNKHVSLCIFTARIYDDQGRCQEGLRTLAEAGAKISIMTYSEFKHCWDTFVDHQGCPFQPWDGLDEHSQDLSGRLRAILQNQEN
Cytochrome P450 1A2 (Homo sapiens), sequence (P05177 whole entry, looked up): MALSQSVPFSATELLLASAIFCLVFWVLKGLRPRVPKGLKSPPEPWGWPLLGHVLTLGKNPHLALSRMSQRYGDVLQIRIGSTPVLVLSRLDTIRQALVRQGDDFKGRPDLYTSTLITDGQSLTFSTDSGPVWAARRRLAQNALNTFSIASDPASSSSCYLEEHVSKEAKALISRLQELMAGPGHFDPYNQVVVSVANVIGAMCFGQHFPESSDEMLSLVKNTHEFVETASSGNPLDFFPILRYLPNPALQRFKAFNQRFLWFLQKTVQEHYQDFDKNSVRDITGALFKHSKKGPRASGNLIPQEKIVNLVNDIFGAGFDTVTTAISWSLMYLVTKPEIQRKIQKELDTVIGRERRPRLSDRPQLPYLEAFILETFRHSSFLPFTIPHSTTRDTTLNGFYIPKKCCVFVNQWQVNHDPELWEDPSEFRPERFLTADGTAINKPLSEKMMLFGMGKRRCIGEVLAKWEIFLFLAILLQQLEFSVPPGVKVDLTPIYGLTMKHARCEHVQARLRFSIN
Ubiquitin carboxyl-terminal hydrolase 1 (Homo sapiens), sequence (O94782 whole entry, looked up): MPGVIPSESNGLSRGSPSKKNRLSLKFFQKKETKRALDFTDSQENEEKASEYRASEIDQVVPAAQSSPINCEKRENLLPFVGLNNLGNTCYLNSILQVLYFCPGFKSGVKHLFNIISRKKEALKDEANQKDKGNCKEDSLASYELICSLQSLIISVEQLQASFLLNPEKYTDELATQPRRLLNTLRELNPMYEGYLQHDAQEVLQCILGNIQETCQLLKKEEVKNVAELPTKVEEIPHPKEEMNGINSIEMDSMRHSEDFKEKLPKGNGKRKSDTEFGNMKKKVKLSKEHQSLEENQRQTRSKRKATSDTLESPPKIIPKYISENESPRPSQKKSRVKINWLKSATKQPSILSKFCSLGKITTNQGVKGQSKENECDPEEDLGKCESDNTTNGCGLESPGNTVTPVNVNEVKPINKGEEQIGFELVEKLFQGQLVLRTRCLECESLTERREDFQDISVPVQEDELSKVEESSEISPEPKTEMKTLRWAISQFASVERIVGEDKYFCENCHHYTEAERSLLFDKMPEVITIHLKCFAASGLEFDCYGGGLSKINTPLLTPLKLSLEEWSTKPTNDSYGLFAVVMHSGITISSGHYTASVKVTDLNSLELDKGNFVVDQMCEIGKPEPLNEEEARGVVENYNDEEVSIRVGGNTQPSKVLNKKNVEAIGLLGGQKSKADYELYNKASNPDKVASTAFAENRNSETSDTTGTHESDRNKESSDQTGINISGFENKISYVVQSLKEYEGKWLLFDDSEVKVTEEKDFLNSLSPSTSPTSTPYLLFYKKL
Rap guanine nucleotide exchange factor 3 (Homo sapiens), sequence (O95398 whole entry, looked up): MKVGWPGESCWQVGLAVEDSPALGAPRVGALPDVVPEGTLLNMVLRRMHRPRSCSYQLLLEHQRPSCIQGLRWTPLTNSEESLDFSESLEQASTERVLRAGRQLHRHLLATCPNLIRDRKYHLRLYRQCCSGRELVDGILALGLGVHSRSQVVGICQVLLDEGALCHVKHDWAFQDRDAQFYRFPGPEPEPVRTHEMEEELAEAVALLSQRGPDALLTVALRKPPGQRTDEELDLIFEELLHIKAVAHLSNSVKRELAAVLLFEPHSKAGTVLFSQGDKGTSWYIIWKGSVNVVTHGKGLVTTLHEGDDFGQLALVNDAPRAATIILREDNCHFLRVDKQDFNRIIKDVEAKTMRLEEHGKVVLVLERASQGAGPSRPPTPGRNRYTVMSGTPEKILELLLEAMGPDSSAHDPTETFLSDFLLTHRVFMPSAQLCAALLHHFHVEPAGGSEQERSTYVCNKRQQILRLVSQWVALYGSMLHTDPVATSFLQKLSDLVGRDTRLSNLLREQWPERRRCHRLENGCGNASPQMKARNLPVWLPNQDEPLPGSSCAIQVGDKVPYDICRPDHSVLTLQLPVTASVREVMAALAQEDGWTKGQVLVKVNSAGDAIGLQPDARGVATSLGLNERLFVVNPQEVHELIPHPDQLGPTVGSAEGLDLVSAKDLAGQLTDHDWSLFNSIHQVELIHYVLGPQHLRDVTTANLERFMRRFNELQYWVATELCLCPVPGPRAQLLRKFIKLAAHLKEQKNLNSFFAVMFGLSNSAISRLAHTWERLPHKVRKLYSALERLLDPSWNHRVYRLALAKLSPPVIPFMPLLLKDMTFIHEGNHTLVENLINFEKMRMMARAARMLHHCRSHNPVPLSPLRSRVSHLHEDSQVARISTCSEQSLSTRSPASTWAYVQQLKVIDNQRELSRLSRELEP
Alpha-galactosidase A (Homo sapiens), sequence (P06280 whole entry, looked up): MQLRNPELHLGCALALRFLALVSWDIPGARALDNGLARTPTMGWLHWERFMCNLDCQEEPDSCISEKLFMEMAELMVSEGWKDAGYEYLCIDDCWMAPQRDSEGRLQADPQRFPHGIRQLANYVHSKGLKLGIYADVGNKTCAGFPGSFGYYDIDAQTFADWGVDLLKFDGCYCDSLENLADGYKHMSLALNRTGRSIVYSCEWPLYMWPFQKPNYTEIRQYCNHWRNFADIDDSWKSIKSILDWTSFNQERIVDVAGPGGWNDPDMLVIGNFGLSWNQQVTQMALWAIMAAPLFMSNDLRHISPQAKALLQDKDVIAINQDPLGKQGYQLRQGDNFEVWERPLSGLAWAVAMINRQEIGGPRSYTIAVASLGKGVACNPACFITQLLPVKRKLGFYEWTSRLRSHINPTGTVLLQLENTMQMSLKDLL

CNC(=O)Oc1ccc2c(c1)[C@@]1(C)CCN(C)[C@@H]1N2C
active: Potency [9] 1.26 µM and 79.4 nM and 251 nM
inactive: activity change, negative = inhibition ([1]; at 17.2 µM (top of the series)) -5.3% | activity change, negative = inhibition ([1]; at 38 µM (top of the series)) 6.53% | Potency [2] | activity change, negative = inhibition ([3]; at 17.2 µM (top of the series)) -2.84% | activity change, negative = inhibition ([3]; at 38 µM (top of the series)) -3.73% | activity, negative = inhibition ([4]; at 17.2 µM (top of the series)) 5.27% | activity, negative = inhibition ([4]; at 38 µM (top of the series)) -23.2% | Potency [5] | Potency [6] | outcome [7] | Potency [8] | Potency [10] | Potency [11] | Potency [12] | Potency [13] | outcome [14] | outcome [15] | outcome [16] | Potency [17] | Potency [18]

C[N+](C)(C)CCCCCNCC12CC3CC(CC(C3)C1)C2
inactive: Potency [2] | Potency [19] > 46 µM | Potency [5] | Potency [20] | Potency [17] | Potency [18]

CN1[C@@H]2CC(OC(=O)[C@H](CO)c3ccccc3)C[C@@H]1[C@H]1O[C@H]12 (stereo partly specified)
inactive: Potency [17] | Potency [18] | Potency [21] | outcome [22] | outcome [23] | Potency [24]

O=C(NCCCN1CCCCCC1)[C@@H](c1ccccc1)C1CCCCC1
inactive: Potency [25] > 46 µM | Potency [19] > 46 µM | Potency [27] | Potency [20] | Potency [17] | Potency [18]
active: Potency [2] 31.6 µM | Potency [26] 3.98 µM
